# Measurements reported in ChEMBL document CHEMBL3988442, “University of Dundee, Small-Polar-MMV Screening Library” (2021).
# For part of these data: Potency and affinity values are given separately.
# Key:
# Set-up in all cases: scale not given: direction of the effect not stated beside the values
# [1] = target: Protein translocase subunit SecA (Escherichia coli (strain K12)) (UniProt P10408); test: Assay to Identify E. coli SecA ATPase Inhibitors; type: functional; details: 30 µM
# [2] = target: T1, Ubiquitin-activating enzyme e1, putative (Leishmania donovani (strain BPK282A1)) (UniProt E9BSI1); test: Leishmania donovani Ubiquitin Activating Enzyme (LdE1); type: functional; details: 30 µM
# T1 sequence (whole entry): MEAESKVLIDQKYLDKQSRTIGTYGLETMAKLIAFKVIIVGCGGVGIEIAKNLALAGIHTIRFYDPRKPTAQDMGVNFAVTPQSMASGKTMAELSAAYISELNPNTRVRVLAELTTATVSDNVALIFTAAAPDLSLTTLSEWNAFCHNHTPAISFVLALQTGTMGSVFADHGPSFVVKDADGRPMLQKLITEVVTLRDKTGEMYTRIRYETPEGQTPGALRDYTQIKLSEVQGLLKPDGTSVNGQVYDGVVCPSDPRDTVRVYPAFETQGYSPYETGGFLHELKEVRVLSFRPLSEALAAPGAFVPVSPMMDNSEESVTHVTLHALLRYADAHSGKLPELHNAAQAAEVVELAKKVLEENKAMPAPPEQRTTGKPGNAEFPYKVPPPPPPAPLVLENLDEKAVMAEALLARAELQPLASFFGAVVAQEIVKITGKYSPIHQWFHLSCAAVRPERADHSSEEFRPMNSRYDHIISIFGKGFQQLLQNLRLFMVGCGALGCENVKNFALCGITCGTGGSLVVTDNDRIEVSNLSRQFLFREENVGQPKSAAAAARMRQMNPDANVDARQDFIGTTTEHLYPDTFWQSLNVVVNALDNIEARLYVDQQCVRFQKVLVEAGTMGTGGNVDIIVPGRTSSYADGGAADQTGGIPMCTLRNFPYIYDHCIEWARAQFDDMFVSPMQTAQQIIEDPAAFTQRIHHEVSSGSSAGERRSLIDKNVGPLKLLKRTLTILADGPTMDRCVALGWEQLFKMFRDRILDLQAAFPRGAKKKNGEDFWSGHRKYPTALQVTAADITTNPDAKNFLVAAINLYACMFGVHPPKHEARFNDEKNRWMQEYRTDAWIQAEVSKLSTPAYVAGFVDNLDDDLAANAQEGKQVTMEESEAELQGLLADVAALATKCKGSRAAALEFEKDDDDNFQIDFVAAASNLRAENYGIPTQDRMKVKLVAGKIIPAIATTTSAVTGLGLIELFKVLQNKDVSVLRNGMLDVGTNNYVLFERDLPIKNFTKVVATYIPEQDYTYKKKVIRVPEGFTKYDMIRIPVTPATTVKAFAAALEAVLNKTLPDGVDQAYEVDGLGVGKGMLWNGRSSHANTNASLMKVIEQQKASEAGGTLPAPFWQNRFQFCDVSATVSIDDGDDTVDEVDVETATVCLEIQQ
# [3] = target: Sialic acid-binding Ig-like lectin 9 (Homo sapiens) (UniProt Q9Y336); test: Hs-Siglec9 ALPHAscreen SOP 20170721; details: 10 µM
# Sialic acid-binding Ig-like lectin 9 (Homo sapiens), sequence (Q9Y336 whole entry): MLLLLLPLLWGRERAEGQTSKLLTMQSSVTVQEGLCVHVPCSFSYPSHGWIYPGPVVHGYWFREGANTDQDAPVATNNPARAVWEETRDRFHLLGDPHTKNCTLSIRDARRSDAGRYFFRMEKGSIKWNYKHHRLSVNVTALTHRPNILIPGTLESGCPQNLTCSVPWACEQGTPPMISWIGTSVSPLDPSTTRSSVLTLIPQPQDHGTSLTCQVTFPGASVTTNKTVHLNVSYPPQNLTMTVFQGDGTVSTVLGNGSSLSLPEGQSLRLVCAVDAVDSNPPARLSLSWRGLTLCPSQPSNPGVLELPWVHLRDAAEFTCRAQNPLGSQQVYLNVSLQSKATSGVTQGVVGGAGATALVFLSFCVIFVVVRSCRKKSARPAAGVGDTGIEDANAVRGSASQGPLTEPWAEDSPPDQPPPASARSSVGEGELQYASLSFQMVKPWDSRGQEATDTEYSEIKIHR
# Trypanosoma cruzi = test: Trypanosoma cruzi phosphomannomutase and mannose-1-phosphate guanylyltransferase assay; type: functional; details: 10 µM
# [4] = target: T2, Arginase-2, mitochondrial (Homo sapiens) (UniProt P78540); test: in vitro enzyme assay to detect the production of urea directly proportional to the activity of Arginase II; type: functional; details: 33.3 µM; further: in the data most compounds retested in dose-response had high values
# T2 sequence (whole entry): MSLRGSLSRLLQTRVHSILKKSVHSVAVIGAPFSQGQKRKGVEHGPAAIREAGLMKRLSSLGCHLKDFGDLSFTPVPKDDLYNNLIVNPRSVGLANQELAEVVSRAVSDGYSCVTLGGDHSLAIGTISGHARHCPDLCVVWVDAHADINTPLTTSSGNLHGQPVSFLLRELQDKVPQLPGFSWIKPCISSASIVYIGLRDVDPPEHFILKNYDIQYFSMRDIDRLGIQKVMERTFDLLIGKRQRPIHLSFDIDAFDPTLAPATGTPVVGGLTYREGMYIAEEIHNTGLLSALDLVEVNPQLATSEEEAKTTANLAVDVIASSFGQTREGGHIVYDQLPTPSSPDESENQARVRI
# [5] = target: T3, Proteasome subunit beta (Trypanosoma cruzi) (UniProt O96673); test: Trypanosoma cruzi proteasome chymotrypsin-like activity (TcProtChymo) assay.; further: in the data most compounds retested in dose-response had high values; type: functional; details: 9.37 µM
# T3 sequence (whole entry): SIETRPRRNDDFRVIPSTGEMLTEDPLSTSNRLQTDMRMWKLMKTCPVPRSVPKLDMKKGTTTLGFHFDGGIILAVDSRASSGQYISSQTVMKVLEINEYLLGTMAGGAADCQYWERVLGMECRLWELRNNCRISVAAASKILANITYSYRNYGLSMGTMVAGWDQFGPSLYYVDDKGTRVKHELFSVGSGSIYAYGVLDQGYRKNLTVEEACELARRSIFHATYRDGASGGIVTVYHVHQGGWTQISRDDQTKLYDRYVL
# Homo sapiens = species: Homo sapiens; test: To identify inhibition of the IFN signalling (Jak-Stat) pathway via expression of an eGFP reporter gene under the control of an IFN-stimulated response element (ISRE) containing MxA promoter.; type: functional; details: 30 µM
# [6] = target: T4, Tyrosyl-tRNA synthetase, putative (Trypanosoma cruzi (strain CL Brener)) (UniProt Q4DSP6); test: Trypanosoma cruzi tyrosyl tRNA synthetase (TcYRS) _High Tyrosine SOP; type: functional; details: 30 µM; further: in the data most compounds retested in dose-response had high values
# T4 sequence (whole entry): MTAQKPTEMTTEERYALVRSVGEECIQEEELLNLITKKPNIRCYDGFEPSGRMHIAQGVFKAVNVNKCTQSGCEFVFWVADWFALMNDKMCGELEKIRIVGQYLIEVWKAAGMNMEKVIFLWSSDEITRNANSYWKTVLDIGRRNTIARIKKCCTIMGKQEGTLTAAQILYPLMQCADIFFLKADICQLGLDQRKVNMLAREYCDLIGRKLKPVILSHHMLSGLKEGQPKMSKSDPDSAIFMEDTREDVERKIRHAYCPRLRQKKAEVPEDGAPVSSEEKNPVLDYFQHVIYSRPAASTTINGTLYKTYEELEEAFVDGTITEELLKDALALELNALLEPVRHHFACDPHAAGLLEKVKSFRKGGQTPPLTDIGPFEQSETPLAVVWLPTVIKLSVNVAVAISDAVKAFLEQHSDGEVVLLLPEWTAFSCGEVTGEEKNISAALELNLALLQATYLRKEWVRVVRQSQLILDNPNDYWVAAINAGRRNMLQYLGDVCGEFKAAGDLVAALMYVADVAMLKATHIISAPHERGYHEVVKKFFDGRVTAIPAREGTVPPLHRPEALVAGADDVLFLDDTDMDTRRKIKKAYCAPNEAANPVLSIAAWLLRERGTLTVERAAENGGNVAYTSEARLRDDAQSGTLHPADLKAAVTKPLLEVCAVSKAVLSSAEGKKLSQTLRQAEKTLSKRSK
# [7] = target: T4, Tyrosyl-tRNA synthetase, putative (Trypanosoma cruzi (strain CL Brener)); test: Trypanosoma cruzi tyrosyl tRNA synthetase (TcYRS) SOP; type: functional; details: 30 µM
# [8] = target: Chromo domain-containing protein 1 (Saccharomyces cerevisiae (strain ATCC 204508 / S288c) (Baker's yeast)) (UniProt P32657); test: ScCHD-1 Enzyme Inhibition Assay; type: functional; details: 30 µM; further: in the data most compounds retested in dose-response had high values
# Chromo domain-containing protein 1 (Saccharomyces cerevisiae (strain ATCC 204508 / S288c) (Baker's yeast)), sequence (P32657 whole entry, the tested form may be a part): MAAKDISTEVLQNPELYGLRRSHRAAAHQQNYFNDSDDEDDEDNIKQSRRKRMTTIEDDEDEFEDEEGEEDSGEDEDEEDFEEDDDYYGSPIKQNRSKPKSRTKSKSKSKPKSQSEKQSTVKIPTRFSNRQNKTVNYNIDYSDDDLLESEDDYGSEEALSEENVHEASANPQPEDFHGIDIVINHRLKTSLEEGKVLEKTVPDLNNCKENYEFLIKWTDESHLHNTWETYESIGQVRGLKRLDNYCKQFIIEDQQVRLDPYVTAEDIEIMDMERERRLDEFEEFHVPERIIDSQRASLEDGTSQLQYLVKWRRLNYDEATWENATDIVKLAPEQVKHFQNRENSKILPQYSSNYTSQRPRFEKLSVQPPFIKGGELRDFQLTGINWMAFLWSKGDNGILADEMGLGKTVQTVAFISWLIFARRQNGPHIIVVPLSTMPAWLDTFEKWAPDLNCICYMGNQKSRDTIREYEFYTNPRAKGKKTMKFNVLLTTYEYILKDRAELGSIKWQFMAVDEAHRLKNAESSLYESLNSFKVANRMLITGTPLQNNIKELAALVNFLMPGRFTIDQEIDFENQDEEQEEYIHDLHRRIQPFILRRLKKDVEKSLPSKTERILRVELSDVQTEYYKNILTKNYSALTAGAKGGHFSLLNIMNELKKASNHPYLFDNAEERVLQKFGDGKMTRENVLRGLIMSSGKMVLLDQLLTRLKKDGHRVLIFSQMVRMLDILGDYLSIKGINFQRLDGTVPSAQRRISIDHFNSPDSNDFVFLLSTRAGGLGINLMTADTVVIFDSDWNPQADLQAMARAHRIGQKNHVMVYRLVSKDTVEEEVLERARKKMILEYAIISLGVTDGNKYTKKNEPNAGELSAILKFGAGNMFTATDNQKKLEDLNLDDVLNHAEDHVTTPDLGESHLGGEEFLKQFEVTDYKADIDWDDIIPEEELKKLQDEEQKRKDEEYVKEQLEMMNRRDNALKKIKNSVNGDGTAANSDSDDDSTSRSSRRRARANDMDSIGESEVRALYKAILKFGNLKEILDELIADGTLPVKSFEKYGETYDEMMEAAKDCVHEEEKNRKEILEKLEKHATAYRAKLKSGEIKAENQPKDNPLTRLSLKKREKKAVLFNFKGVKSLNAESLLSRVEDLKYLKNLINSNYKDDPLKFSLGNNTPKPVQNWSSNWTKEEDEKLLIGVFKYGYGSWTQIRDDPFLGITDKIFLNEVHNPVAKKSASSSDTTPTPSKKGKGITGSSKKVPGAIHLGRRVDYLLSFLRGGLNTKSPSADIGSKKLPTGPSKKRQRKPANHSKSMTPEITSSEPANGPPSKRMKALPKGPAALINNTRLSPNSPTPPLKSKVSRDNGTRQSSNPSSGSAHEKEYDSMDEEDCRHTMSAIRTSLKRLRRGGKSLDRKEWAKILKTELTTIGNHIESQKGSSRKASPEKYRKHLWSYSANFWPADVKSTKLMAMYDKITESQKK
# Protein translocase subunit SecA (Escherichia coli (strain K12)), sequence (P10408 whole entry): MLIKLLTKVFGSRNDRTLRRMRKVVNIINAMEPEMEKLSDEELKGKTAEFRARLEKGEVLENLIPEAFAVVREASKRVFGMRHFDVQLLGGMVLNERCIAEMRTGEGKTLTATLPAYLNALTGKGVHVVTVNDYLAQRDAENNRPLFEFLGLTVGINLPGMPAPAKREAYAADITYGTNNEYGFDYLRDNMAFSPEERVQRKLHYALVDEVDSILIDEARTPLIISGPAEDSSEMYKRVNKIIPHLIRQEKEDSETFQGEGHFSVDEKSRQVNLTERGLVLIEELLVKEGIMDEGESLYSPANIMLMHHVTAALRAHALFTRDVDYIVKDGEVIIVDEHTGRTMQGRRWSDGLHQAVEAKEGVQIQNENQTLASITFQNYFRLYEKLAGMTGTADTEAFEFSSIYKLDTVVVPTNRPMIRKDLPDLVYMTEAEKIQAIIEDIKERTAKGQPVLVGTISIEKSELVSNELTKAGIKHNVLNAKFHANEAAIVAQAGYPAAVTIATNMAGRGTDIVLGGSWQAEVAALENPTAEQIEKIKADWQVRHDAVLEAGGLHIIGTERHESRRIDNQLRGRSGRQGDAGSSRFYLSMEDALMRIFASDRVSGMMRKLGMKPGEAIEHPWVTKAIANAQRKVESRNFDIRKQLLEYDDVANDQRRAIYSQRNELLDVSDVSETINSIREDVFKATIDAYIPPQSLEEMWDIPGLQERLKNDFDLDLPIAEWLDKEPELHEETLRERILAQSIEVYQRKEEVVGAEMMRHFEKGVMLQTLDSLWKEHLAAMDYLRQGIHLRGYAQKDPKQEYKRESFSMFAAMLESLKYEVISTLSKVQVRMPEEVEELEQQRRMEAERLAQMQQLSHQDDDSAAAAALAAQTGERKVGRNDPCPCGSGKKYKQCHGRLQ
SMILES,Percent Effect [1] [%],Percent Effect [2] [%],Percent Effect [3] [%],Percent Effect (Trypanosoma cruzi) [%],Percent Effect [4] [%],Percent Effect [5] [%],Percent Effect (Homo sapiens) [%],Percent Effect [6] [%],Percent Effect [7] [%],Percent Effect [8] [%]
CC(=O)N(Cc1noc(C)n1)C1CCN(CCOc2ccccc2)C1 (stereo not given),-2.68,13,0.712,-1.68,-0.615,17.9,-1.33,7.84,21.2,-7.28
Cc1ccc(-c2cc(CN3CCCC(Cn4cncn4)C3)on2)cc1 (stereo not given),-6.67,7.79,-2.07,-1.68,1.84,4.39,28,0,4.71,-3.73
Cc1ccc(-c2nc(CN3CCCC3Cn3cc(C)cn3)no2)cc1 (stereo not given),-2.04,5.33,2.03,4.02,-8.43,22.6,12.1,1.58,10.3,-12
CCNc1nc2c(s1)C(=O)CN(C(=O)NCCc1ccccc1)C2,-3.42,5.33,-0.604,-6.43,3.99,-1.95,9.15,1.58,2.56,2.08
CN(Cc1ccc2c(c1)OCCO2)C(=O)Cn1cccnc1=O,-4.28,10.7,-2.28,3.41,1.33,16,6.87,6.84,12.8,-8.2
Cc1oncc1C(=O)NCc1cc(=O)n2c(n1)CN(C)CCC2,-1.85,6.49,-2.27,-8.28,4.86,24.6,12.2,2.63,12.8,-1.21
O=C(c1ccco1)N1C[C@H]2CCCN(CC3CCOCC3)[C@H]2C1,-3.2,6.49,-2.43,-4.77,-1.62,11.9,1.5,4.74,15.4,-2.11
CC(C)n1[nH]c(=O)c2c1NC(=O)CC2c1ccc2ncccc2c1 (stereo not given),-1.16,5.41,0.703,-2.62,-5.94,10.6,17.7,4.79,9.76,2.28
Cc1ccc(C#N)cc1NC(=O)NC1CCCN(c2ncccn2)C1 (stereo not given),-5.74,15.6,3.91,-2.98,1.02,-1.4,20.9,3.92,18.8,-8.47
CS(=O)(=O)NCc1cc2n(n1)CCCN(Cc1nc3ccccc3[nH]1)C2,-9.74,2.7,1.38,-1.46,3.85,6.16,-1.07,6.92,9.76,3.52
Cc1nn(C)cc1CCC(=O)N1CCCC(n2cncn2)C1 (stereo not given),-2.9,2.67,3.45,1.21,7.98,2.97,-4,3.68,10.3,-4.09
O=C(NCCn1ccnc1)N1CCCC1c1ccsc1 (stereo not given),-1.45,10.3,-12.8,8.73,1.64,17.7,-7.37,6.22,20.5,-4.56
COc1ccccc1OCC(=O)NS(=O)(=O)c1ccc(Br)s1,-3.35,5.2,18.6,-2.61,2.66,6.14,1.82,-1.96,7.06,-3.46
CC(C)N1CCN(C(=O)Nc2cnn(CC(N)=O)c2)CC1,-3.33,17.9,-17.7,9.67,0,11.7,5.26,-3.35,22.9,-6.52
CC(C)c1nc(CN2CCCN(Cc3nnc(C4CC4)o3)CC2)no1,-2.61,8,-2.85,-0.602,4.43,17.2,14.1,3.68,7.69,-9.7
CC(C)c1nccn1-c1cccc(C2CCCN(C3CCCC3)C2)n1 (stereo not given),-2.48,6.67,3.65,0.197,0.885,15.6,2.2,6.35,17.5,-23.6
COC[C@@H]1CC[C@H]2[C@H](CCN2S(=O)(=O)c2ccc(OC)cc2)O1,-2.3,-1.3,2.46,-0.876,-1.62,6.09,-19.4,-1.58,5.13,1.57
CN(C)c1cc(C(=O)N2CCCC(n3cccn3)C2)ccn1 (stereo not given),-2.71,5.13,3.76,1.97,3.69,2.47,18.3,-4.31,18.1,-3.29
CCNc1cc2c(nn1)CCN(C(=O)c1ccc(CNC(C)=O)o1)C2,-4.81,8,4.09,-1.81,3.99,6.36,5.79,3.68,15.4,-12.3
Cc1nc(C)n(CC2CCCN2Cc2cn(-c3ccccc3)nn2)n1 (stereo not given),-2.72,-2.67,1.09,-1,-1.77,2.97,-1.44,3.68,0,-6.83
CN(C)CCN1CCC2(CCN(C(=O)c3ccc(F)cc3)CC2)C1=O,-1.6,14.3,-0.427,-5.44,2.28,16.7,12.2,10.6,12.5,-6.97
c1nc2n(n1)CC(NCc1csc(-c3ccsc3)n1)CC2 (stereo not given),-1.39,7.69,-4.25,1.97,9.43,2.3,6.22,9.09,20.5,-0.275
CCOc1ncccc1C(=O)N1CCCC1c1c(C)nn(C)c1OC (stereo not given),1.2,0,10.2,1.68,-2.25,-2.81,-1.22,4.9,11.8,-4.83
O=C1CC2(CCCNC2)C(=O)N1Cc1ccc(F)cc1 (stereo not given),-2.69,11.7,-3.81,-5.82,2.28,6.95,15.5,0.966,-2.5,-0.664
